Measurements from PubChem BioAssay AID488969 (Vanderbilt High Throughput Screening Facility, 2010).
In all, about 110,000 compounds were measured (“z-score”: median about -0.1, highest 2% from about 2 on). Shown is part of a subset that was picked to be rich in the highest values. Active and inactive are the calls of the source.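 Rule for the calls: active = z-score in the third read window above 3 or below -3; inactive = the rest.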

Target: Metabotropic glutamate receptor 8 (Rattus norvegicus) (UniProt P70579)
Assay: mGluR8 Gi/Go-coupled signaling modulation – cell-based, rat, thallium flux, HTS, primary screen (AID 488969)
Settings: HEK293 rat mGluR8, GIRK (G protein-gated inwardly rectifying potassium channel) thallium flux, FluoZin2; at 10 µM; stronger effect = higher value; submaximal glutamate (EC20) added with thallium

Chain of Metabotropic glutamate receptor 8 (Rattus norvegicus) (P70579 whole entry, looked up): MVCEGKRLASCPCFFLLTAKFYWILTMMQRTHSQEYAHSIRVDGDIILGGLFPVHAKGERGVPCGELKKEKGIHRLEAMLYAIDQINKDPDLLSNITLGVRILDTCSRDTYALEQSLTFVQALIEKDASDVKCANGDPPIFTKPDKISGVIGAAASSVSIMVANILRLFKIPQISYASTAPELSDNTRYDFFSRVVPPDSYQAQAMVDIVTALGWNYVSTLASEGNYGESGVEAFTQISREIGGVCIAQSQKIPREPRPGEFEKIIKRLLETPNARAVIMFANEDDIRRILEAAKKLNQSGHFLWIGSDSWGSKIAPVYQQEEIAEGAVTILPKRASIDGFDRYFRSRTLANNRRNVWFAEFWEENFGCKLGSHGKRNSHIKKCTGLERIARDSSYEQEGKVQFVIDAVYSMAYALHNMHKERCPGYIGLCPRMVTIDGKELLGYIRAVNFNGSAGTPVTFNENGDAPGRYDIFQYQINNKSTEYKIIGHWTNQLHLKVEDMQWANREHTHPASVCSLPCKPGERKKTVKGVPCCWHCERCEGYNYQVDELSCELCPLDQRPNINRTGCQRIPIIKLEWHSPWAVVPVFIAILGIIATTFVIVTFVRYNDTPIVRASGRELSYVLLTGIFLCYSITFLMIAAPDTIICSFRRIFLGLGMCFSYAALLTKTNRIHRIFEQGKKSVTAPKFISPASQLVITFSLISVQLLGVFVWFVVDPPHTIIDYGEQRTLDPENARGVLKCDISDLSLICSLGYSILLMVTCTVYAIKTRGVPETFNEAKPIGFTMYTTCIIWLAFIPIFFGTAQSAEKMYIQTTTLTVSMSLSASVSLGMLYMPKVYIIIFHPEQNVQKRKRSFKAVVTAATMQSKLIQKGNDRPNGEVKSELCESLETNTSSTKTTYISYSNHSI

Structure (SMILES) | z-score
O=C(c1ccc(CNc2c(NC3CCCCC3)c(=O)c2=O)cc1)N1CCc2ccccc21 | -0.164
CSc1nnc2n(Cc3ccccc3)c(=O)c3c4c(sc3n12)COC(C(C)C)C4 (stereo unspecified) | -0.311
CCn1ncc(Cl)c1C(=O)Nc1ccncc1 | -0.171
COc1ccc(N2CCN(CC(=O)Nc3ccc(-n4cnnn4)cc3)CC2)cc1 | 1.05
Cc1cc(C)c(OCCCCCNCCO)c(C)c1 | 1.43
CN(C)C(=O)c1ccc(Oc2ccc(C(=O)N(C)C)cc2)cc1 | 2.6
O=C(CCn1c(=O)oc2ccccc21)N(Cc1ccccc1)c1ccccn1 | 0.207
O=C(CCc1ccccc1)N1CCN(c2ccccn2)CC1 | -0.254
O=C(c1cccc(-n2cnnn2)c1)N1CC=C(c2ccccc2)CC1 | 0.39
Cc1cc(C)cc(OCC(=O)N2N=C(C(F)(F)F)CC2(O)C(C)(C)C)c1 (stereo unspecified) | 4.9 (active)
CCc1cc(-c2n[nH]c(=S)n2CC)cs1 | -0.194
COC(=O)c1cc(NC(=O)C2CC2)cc(C(=O)OC)c1 | 0.0071
N=C(N)SCc1nc2ccccn2c1Br | 0.308
Cc1ccc(/C=C(\C#N)C(=O)Nc2c(C)cccc2C)s1 | -0.0444
COC(=O)c1ccc(Cl)c(NC(=O)CN2CCOCC2)c1 | 0.185
Oc1ccc2ccccc2c1/C=N/c1nccs1 | 0.277
O=C(NNC(=S)NC(=O)c1cccs1)c1ccc(NC(=O)c2ccccc2)cc1 | -0.0903
COC(=O)c1ccccc1NC(=O)c1cn(-c2ccc(C)c(C)c2)c(=O)c2ccccc12 | 0.0214
Cc1csc(SCC(=O)Nc2nc(-c3ccccc3)cs2)n1 | 1.07
O=C(COC(=O)Cc1ccc(Cl)cc1Cl)NCCC1=CCCCC1 | -1.17
COc1ccc(N2CCN(C(=O)NC34CC5CC(CC(C5)C3)C4)CC2)cc1 | -0.0964
CCc1nc(C)cn1S(=O)(=O)c1cc(Br)c(C)cc1OC | -0.193
Cc1ccc(C)c(-n2[nH]c3c4c(ccc3c2=O)C(=O)c2ccccc2C4=O)c1 | 0.0628

Structure (SMILES) | z-score
CCOC(=O)Cc1csc(NC(=S)NC(=O)c2ccc(Cl)cc2)n1 | 2.1
COc1ccc(NC2=Nc3cccc4cccc2c34)cc1 | -0.54
CCOC(=O)c1cnn2c(C)cc(-c3ccc(F)cc3)nc12 | -0.151
CC1=NN(C(N)=S)C(=O)C1N=Nc1c(C)cc(C)cc1C (stereo unspecified) | 0.119
C=CCN(CC=C)C(=S)Nc1ccccc1 | -0.0866
COc1c2occc2cc2ccc(=O)oc12 | -0.548
COc1ccc(C(=O)Nc2ccc(Cl)c(Cl)c2)c(OC)n1 | -0.192
CCCCNC(=S)N/N=C/c1ccc(C)s1 | 1.81
CCCn1c(=N)n(CCOc2ccc(OC)cc2)c2ccccc21 | 3.04 (active)
CN(C)c1ccc(C2NCC(CCl)O2)cc1 (stereo unspecified) | -0.159
CCc1nc(SCC(=O)Nc2c(C)n(C)n(-c3ccccc3)c2=O)n[nH]1 | -0.584
Cc1ccc(CNC(=O)C(Cc2ccccc2)NS(=O)(=O)c2cccs2)cc1 (stereo unspecified) | -0.105
CCOc1ccccc1N1CCN(C(=O)C(F)(F)F)CC1 | -0.337
COc1cc(NC(=O)CN(C)S(=O)(=O)c2ccc3c(c2)CCC(=O)N3)cc(OC)c1 | -0.176
S=c1[nH]c2cc(Cl)ccc2s1 | 14.9 (active)
CNC(=O)c1sc(-c2ccccc2)nc1C | -0.396
CCOc1cc(C2C(C#N)=C(N)OC(C)=C2C(C)=O)cc(Br)c1O (stereo unspecified) | -1.08
COc1ccc(CC(=O)NCCc2ccc(S(N)(=O)=O)cc2)cc1 | 0.445
S=C(NCc1ccco1)N/N=C/c1ccccc1Cl | 2.22
CC(C)(C)n1ncc2c(=O)n(Cc3ccc(Cl)cc3Cl)cnc21 | -1.25
O=C(CSc1nc2ccccc2n1CC(=O)N1CCCC1)Nc1nccs1 | 0.452
COC(=O)c1sccc1NC(=O)CSc1ccc(Cl)cc1 | 0.289
Cn1cccc1Cc1nnc(SCC(=O)NC2CCCC2)n1-c1ccc(F)cc1 | 2.33

Structure (SMILES) | z-score
COc1ccc2occ(C(C)=O)c2c1 | -1.2
Cc1ccc(C(=O)Nc2nc(-c3ccccc3)c(-c3ccccc3)o2)cc1 | 3.53 (active)
O=C(Oc1ccc(Br)cc1C(=S)N1CCCCC1)c1cc([N+](=O)[O-])cc([N+](=O)[O-])c1 | 0.762
COc1cc(Nc2nc(SCC#N)nc3ccccc23)cc(OC)c1OC | 2.31
CN(C)S(=O)(=O)c1ccc(NC(=O)c2ccc(Br)o2)cc1 | 0.638
O=C(O)c1cccc(-n2cnnn2)c1 | -0.667
CN1CCN(S(=O)(=O)c2cccc(S(=O)(=O)c3ccc(Cl)c(Cl)c3)c2)CC1 | 1.26
COc1ccc(/C=N/c2oc(-c3ccccc3)cc2C#N)cc1OC | 0.0441
CC1CN=C2C(C(=O)Nc3ccccc3)=C(O)CC(c3ccccc3)N21 (stereo unspecified) | 2.31
O=C(NNc1c2ccccc2nc2ccccc12)c1cccc(O)c1 | -0.199
Cc1csc(NC(=O)CSc2nnc(-c3cc(C)on3)o2)n1 | 0.301
CCCOc1ccc(C(=O)NNC(=S)NC(=O)c2cc(-c3ccc(Cl)cc3)nc3ccccc23)cc1 | -0.0891
Cc1nn2c(NCCCN3CCOCC3)c3c(nc2c1-c1ccccc1)CCC3 | -0.0116
CC(C)NC(=O)Cn1c(=O)cnc2ccccc21 | 0.171
Cc1ccc(C(=O)OCC(=O)Nc2sc3c(c2C#N)CCC3)cc1 | -0.0585
O=C(Nc1ccccc1N1CCOCC1)c1ccccc1[N+](=O)[O-] | -0.093
CCNC(=S)NNC(=O)c1csc(CC)c1 | -0.163
CCCCC1(O)CC(C(F)(F)F)=NN1C(=O)COc1ccccc1 (stereo unspecified) | 0.45
CCCCNC(=S)Nc1ccc([N+](=O)[O-])cc1 | 2
O=C1/C(=C\c2ccccn2)SC(=S)N1Nc1ncc(C(F)(F)F)cc1Cl | 3.17 (active)
Cc1ccc(/C=N/n2nnnc2N)cc1[N+](=O)[O-] | 0.159
CSc1cccc(NC(=O)CN(c2ccc(C)cc2C)S(C)(=O)=O)c1 | 3.01 (active)
O=C(CCCCCn1c(=S)[nH]c2ccccc2c1=O)N1CCOCC1 | -0.155

Structure (SMILES) | z-score
OCCNCCCOc1ccc(Cl)cc1Br | 0.496
Cc1csc(SCC(=O)Nc2nc3ccccc3s2)n1 | 3.3 (active)
O=C(CSc1ccc(-c2ccc(F)cc2)nn1)N1CCN(c2ccccc2)CC1 | -0.139
O=[N+]([O-])c1ccc(Cl)c(/C=N/N2CCN(c3ccccc3)CC2)c1 | -0.188
C=CCn1c(SCC)nc(O)cc1=O | -0.0583
CCC(=O)N1CCN(c2nc3ccccc3s2)CC1 | -0.0557
CCOc1ccc(Nc2ncnc(N)n2)cc1 | 4.23 (active)
CCOC(=O)c1cc(C#N)c(Oc2ccc(F)cc2)nc1-c1ccccc1 | -0.0477
CCOCCCn1c(=N)c(C(N)=S)cc2c(=O)n3cccc(C)c3nc21 | 2
COc1cc(/C=C2\SC(=S)NC2=O)ccc1OS(=O)(=O)c1ccccc1 | 15.1 (active)
Cc1c(C)n(C)c2ccc(C(=O)Nc3cccc4ccccc34)cc12 | 0.368
Cc1ccc(-c2c(C)n([O-])c3c([n+]2=O)CCC3)cc1 | -0.263
O=C(Nc1ccc(Br)cc1)C1CCC(=O)N1Cc1ccccc1Cl (stereo unspecified) | 4.3 (active)
Cc1cccc(Nc2n[nH]c(C)c2[N+](=O)[O-])c1 | 0.073
Cc1ccc(C(=O)CC(=O)c2cccc(F)c2)c(O)c1 | 8.38 (active)
O=C(Nc1ccccc1C(=O)N/N=C/c1ccco1)c1ccc(Cl)cc1 | 0.162
CCN(CC)CCn1c(NC(=O)c2ccc(Cl)cc2)nc2ccccc21 | 4.18 (active)
CN(C)CCN1C(=O)c2oc3ccccc3c(=O)c2C1c1ccc(F)cc1 (stereo unspecified) | 1.86
COC(=O)c1ccc(C(=O)OC)c(NC(=O)CCc2ccc(C)o2)c1 | -0.67
O=c1oc2ccccc2c(N2CCCC2)c1CN1CCCC1 | -0.557
CCOC(=O)c1cc(-c2ccccc2)sc1NC(=O)C(C)OC(=O)c1cccnc1OCC (stereo unspecified) | 0.0703
COc1ccc(CCNC(=O)Cc2cc(OC)c(OC)cc2[N+](=O)[O-])cc1OC | -0.376
Cc1cc(C)cc(NC(=O)CSc2nc3ccncc3[nH]2)c1 | 2.24

Structure (SMILES) | z-score
Cc1c(NC(=O)C(C)c2ccc(CC(C)C)cc2)c(=O)n(-c2ccccc2)n1C (stereo unspecified) | -0.175
Cc1cc(C)n(-c2nc3ccccc3c(=O)n2OCC(N)=O)n1 | -0.254
Cc1ccc(SC(=O)COc2ccccc2C)cc1 | -0.399
CN(CCC#N)C(=O)COC(=O)c1ccc(Cl)c(S(N)(=O)=O)c1 | 0.0421
CCCNC(=O)CCC(=O)Nc1ncc(-c2ccc(C)cc2)n1C | -0.382
COCC(C)NC(=O)c1ccccc1OC(C)=O (stereo unspecified) | -0.44
CN1CCN(CCC(=O)Nc2ccc3c(c2)OCO3)CC1 | 0.213
Cc1ccc(C(=O)NCCCn2ccnc2)cc1[N+](=O)[O-] | 0.161
Cc1c(C(=O)NC(=S)Nc2ccccc2N2CCCC2)cccc1[N+](=O)[O-] | 3.83 (active)
Cc1ccccc1/C=c1\s/c(=C\C(=O)C(C)(C)C)[nH]c1=O | 5.84 (active)
CCCn1c(=N)n(CC(=O)OCC)c2ccccc21 | -0.118
CCOC(=O)c1c(C)nc2c(c1-c1ccc(Cl)cc1)C(=O)CC(C)(C)C2 | -1.24
S=c1[nH]nc(-c2ccco2)n1/N=C/c1cccc(Cl)c1Cl | 5.73 (active)
O=C(Cc1cccs1)Nc1cccnc1 | 3.36 (active)
CCN(CC)S(=O)(=O)c1ccc(NC(=O)Cn2cnc3ccccc3c2=O)cc1 | -0.403
O=C(NCc1cccnc1)C1CCN(C(=O)c2ccc(Cl)cc2Cl)CC1 | -0.0203
Cc1nn(Cc2c(F)c(F)c(F)c(F)c2F)c(C)c1NC(=O)c1ccc(COc2ccccc2Cl)o1 | -0.506
Cc1sc2ncnc(SCc3ccco3)c2c1C | 3.43 (active)
COC(=O)c1ccc(NC(=S)Nc2ccccc2)cc1 | 0.0759
